Activity calls are given as the source filed them. Unless noted, calls come from the whole dose curve; as a rule, active = well fitted curve in the direction sought with a large enough effect in the repeat runs; inconclusive = weak or mixed curves; inactive = no such curve, though single readings can be large; an effect the other way counts as inactive or inconclusive.
Experiments:
[1] = qHTS assay for small molecule agonists of the p53 signaling pathway (AID 651631; calls by dose curve; note: nearly all actives have a fitted effect of over 15% in size; note: potency is the fitted concentration of half-maximal effect)
Summary of the method: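 Readout was fluorescence from the LiveBLAzer FRET substrate, applied for 2 h at room temperature after 16 h compound exposure at 37 °C. Cells were the p53RE-bla HCT-116 line, with beta-lactamase driven by p53 response elements.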

[2] = qHTS assay for small molecules that induce genotoxicity in human embryonic kidney cells expressing luciferase-tagged ATAD5 - cell viability (AID 651634; calls by dose curve; note: nearly all actives have a fitted effect of over 25% in size; note: potency is the fitted concentration of half-maximal effect)
Summary of the method: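 HEK293T cells expressing luciferase-tagged ATAD5 were exposed to compound or DMSO for 15.5 hr at 37C, 5% CO2. Viability was then read as live-cell protease activity by CellTiter-Fluor fluorescence after 30 min at 37C.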

[3] = qHTS assay to test for compound auto fluorescence at 535 nm (green) in HEK293 cells (AID 720680); note: potency is the fitted concentration of half-maximal effect
[4] = qHTS assay to test for compound auto fluorescence at 460 nm (blue) in HepG2 cell free culture (AID 720685)
Summary of the method: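 Compound (23 nL) or DMSO pinned into cell-free MEM with 10% FBS; blue fluorescence read at 405/460 nm excitation/emission, expressed as auto-fluorescence equivalency to triamterene.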

[5] = molecular target: Glucocorticoid receptor (Homo sapiens) (UniProt P04150); test: qHTS assay to identify small molecule antagonists of the glucocorticoid receptor (GR) signaling pathway (AID 720692; active = well fitted inhibition curve with a large enough effect in the signal ratio in the repeat runs, not every such curve was filed as active; inconclusive = weak or mixed curves, or effect the other way; inactive = no such curve, though single readings can be large or run the other way; the % refers to the signal ratio; note: potency is the fitted concentration of half-maximal effect)
Glucocorticoid receptor (Homo sapiens), sequence (P04150 whole entry, looked up): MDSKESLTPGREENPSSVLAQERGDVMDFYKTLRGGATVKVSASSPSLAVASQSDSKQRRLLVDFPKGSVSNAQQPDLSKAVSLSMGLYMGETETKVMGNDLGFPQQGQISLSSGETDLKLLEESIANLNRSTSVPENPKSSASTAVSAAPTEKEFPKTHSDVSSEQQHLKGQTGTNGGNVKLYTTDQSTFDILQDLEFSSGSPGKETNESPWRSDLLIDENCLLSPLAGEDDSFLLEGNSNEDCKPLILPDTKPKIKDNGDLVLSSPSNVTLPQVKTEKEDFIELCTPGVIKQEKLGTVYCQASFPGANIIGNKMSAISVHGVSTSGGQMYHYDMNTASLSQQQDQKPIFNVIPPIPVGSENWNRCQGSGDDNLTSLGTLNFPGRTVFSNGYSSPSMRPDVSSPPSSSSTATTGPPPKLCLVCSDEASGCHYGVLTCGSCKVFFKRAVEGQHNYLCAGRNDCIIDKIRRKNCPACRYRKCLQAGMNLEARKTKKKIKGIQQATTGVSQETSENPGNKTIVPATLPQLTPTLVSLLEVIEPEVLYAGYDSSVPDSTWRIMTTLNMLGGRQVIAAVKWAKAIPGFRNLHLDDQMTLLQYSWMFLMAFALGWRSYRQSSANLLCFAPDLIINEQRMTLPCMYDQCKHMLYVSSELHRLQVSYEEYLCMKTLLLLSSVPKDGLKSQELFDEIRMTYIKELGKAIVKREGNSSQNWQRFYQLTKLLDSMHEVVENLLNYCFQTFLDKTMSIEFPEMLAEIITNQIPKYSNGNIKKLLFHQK
Summary of the method: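 GR-bla HeLa cells (beta-lactamase reporter under glucocorticoid response element) were pre-plated 4 h at 37 C, treated with compounds plus 5 nM dexamethasone (final) for 18 h, then read by LiveBLAzer B/G FRET fluorescence after 2 h.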

[6] = qHTS assay for identifying genotoxic compounds that show differential cytotoxicity against isogenic chicken DT40 cell lines with known DNA damage response pathways - wild type cell line (AID 743012); note: nearly all actives have a fitted effect of over 60% in size; note: potency is the fitted concentration of half-maximal effect
Summary of the method: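 Parental DNA repair-proficient DT40 cells, 300 per well, were pre-incubated ~0.5 h at 37 C/5% CO2, pin-dosed with compounds in DMSO, then incubated 40 h. Viability was read as CellTiter-Glo luminescence after 30 min at room temperature.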

[7] = qHTS assay for identifying genotoxic compounds that show differential cytotoxicity against isogenic chicken DT40 cell lines with known DNA damage response pathways - Rev3 mutant cell line (AID 743014); note: nearly all actives have a fitted effect of over 55% in size; note: potency is the fitted concentration of half-maximal effect
[8] = qHTS assay to identify small molecule antagonists of the androgen receptor (AR) signaling pathway using the MDA cell line - cell viability counter screen (AID 743041; note: nearly all actives have a fitted effect of over 45% in size; note: potency is the fitted concentration of half-maximal effect)
Summary of the method: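 MDA-kb2 AR-luc cells (MMTV-luciferase, AR/GR responsive) treated with compounds plus R1881 agonist for 16 h at 37C. CellTiter-Fluor added at 15.5 h; fluorescence read after 30 min in the same wells.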

[9] = qHTS assay to identify small molecule antagonists of the thyroid receptor (TR) signaling pathway - cell viability counter screen (AID 743064); note: nearly all actives have a fitted effect of over 50% in size; note: potency is the fitted concentration of half-maximal effect
Summary of the method: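 In-well cytotoxicity read by CellTiter-Fluor (30 min, 37 C) following 23.5 h exposure of GH3 cells bearing a TRE-luciferase sensor. Compounds were added alongside 1 nM (final) T3 to drive TR transactivation.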

[10] = qHTS assay to identify small molecule antagonists of the thyroid receptor (TR) signaling pathway (AID 743065); note: nearly all actives have a fitted effect of over 55% in size; note: potency is the fitted concentration of half-maximal effect
Summary of the method: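 GH3.TRE-Luc rat pituitary cells (two TREs driving luciferase) were dosed with compound, then stimulated with 1 nM T3 (final) for 23.5 h at 37 C. ONE-Glo luminescence was the read-out, with CellTiter-Fluor fluorescence as the cytotoxicity counter-screen.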

[11] = tested on: thyroid hormone receptor (rat, GH3 cells); test: qHTS assay to identify small molecule agonists of the thyroid receptor (TR) signaling pathway (AID 743066; calls by dose curve)
[12] = molecular target: Estrogen receptor (Homo sapiens) (UniProt P03372); test: qHTS assay to identify small molecule antagonists of the estrogen receptor alpha (ER-alpha) signaling pathway (AID 743069; active = well fitted curve in the direction sought with a large enough effect in the signal ratio in the repeat runs, not every such curve was filed as active; inconclusive = weak or mixed curves, or effect the other way; inactive = no such curve, though single readings can be large or run the other way; the % refers to the signal ratio)
Estrogen receptor (Homo sapiens), sequence (P03372 whole entry, looked up): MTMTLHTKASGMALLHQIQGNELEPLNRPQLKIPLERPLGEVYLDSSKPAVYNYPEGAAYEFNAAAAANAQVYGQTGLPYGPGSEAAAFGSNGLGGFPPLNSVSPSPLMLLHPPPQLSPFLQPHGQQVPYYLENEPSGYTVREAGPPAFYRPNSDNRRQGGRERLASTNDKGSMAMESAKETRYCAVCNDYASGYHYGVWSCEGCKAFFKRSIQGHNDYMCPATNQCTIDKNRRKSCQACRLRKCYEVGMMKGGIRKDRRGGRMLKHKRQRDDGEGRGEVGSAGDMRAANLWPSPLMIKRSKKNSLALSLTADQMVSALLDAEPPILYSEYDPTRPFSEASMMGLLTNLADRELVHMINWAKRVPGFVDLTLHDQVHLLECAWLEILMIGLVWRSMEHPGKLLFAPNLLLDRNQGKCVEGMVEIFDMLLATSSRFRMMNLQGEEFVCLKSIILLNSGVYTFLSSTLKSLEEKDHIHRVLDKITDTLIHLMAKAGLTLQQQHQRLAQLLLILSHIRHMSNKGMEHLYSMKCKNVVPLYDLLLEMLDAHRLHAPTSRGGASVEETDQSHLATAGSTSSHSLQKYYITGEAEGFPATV
Summary of the method: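 HEK293 ER-alpha-UAS-bla GripTite cells, held overnight in 2% charcoal-stripped FBS, 5,000 cells/well, preincubated 4 h, then compound plus 17beta-estradiol for 18 h at 37C. Beta-lactamase read by LiveBLAzer B/G FRET substrate, 2 h at room temperature.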

[13] = molecular target: Estrogen receptor (Homo sapiens) (UniProt P03372); test: qHTS assay to identify small molecule agonists of the estrogen receptor alpha (ER-alpha) signaling pathway (AID 743075; calls by dose curve; note: potency is the fitted concentration of half-maximal effect)
[14] = molecular target: Estrogen receptor (Homo sapiens) (UniProt P03372); test: qHTS assay to identify small molecule agonists of the estrogen receptor alpha (ER-alpha) signaling pathway using the BG1 cell line (AID 743079); note: nearly all actives have a fitted effect of over 20% in size; note: potency is the fitted concentration of half-maximal effect
[15] = qHTS assay to identify small molecule antagonists of the estrogen receptor alpha (ER-alpha) signaling pathway using the BG1 cell line (AID 743080; calls by dose curve; note: series mostly up to about 70 µM; nearly all actives have a fitted effect of over 25% in size)
Summary of the method: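 Antagonist mode: compounds in DMSO were pinned onto BG1-Luc-4E2 cells alongside 17beta-estradiol agonist, incubated 21.5 h, and ERE-driven luciferase measured with ONE-Glo. Cytotoxicity was multiplexed using CellTiter-Fluor fluorescence.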

[16] = qHTS assay to identify small molecule antagonists of the estrogen receptor alpha (ER-alpha) signaling pathway using the BG1 cell line - cell viability counter screen (AID 743081);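 note: compound given together with 17beta-estradiol as the ER stimulus; nearly all actives have a fitted effect of over 45% in size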; note: potency is the fitted concentration of half-maximal effect
[17] = molecular target: Peroxisome proliferator-activated receptor gamma (Homo sapiens) (UniProt P37231); test: qHTS assay to identify small molecule agonists of the peroxisome proliferator-activated receptor gamma (PPARg) signaling pathway (AID 743094; active = well fitted activation curve with a large enough effect in the signal ratio in the repeat runs, not every such curve was filed as active; inconclusive = weak or mixed curves, or effect the other way; inactive = no such curve, though single readings can be large or run the other way; the % refers to the signal ratio; note: potency is the fitted concentration of half-maximal effect)
Peroxisome proliferator-activated receptor gamma (Homo sapiens), sequence (P37231 whole entry, looked up): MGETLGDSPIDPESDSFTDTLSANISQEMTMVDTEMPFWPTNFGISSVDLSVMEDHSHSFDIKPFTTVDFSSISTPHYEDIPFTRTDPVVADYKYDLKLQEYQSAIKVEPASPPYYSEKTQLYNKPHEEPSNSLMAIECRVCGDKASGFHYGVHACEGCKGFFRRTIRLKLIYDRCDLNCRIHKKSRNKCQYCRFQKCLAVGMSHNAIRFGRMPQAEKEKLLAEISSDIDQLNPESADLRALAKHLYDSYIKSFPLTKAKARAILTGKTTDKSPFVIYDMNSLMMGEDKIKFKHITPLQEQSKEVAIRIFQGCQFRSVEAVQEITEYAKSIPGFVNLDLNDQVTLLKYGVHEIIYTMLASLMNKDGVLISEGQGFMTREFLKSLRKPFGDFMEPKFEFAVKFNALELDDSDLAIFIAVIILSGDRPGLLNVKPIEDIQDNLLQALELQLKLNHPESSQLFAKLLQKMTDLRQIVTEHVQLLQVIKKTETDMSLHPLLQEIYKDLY
Summary of the method: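 GeneBLAzer PPARg UAS-bla HEK293H cells carrying a stably integrated beta-lactamase reporter were pre-incubated 5 h at 37C, then exposed to compounds in DMSO for 17 h at 37C; LiveBLAzer B/G FRET substrate was added for 1 h at room temperature and fluorescence read.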

[18] = qHTS assay for small molecules that induce genotoxicity in human embryonic kidney cells expressing luciferase-tagged ATAD5 (AID 651632); note: nearly all actives have a fitted effect of over 15% in size
Summary of the method: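 HEK293T cells carrying a luciferase reporter tagged to ATAD5 were exposed to compound or DMSO vehicle for 16 hr at 37C, 5% CO2. Amplite was added, and after 30 min at room temperature luciferase activity was read as a marker of ATAD5 induction.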

[19] = qHTS assay for small molecule disruptors of the mitochondrial membrane potential (AID 720635); note: potency is the fitted concentration of half-maximal effect
Summary of the method: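 HepG2 cells exposed to compound 1 hr at 37C, then Mito-MPS dye 30 min. Ratio read of aggregate (540/590 nm) versus monomer (490/535 nm) fluorescence.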

Measured: Potency
Tags give direction and shape of the fitted curve or compound fluorescence and quenching.

CC(=O)OC1CN2CCC1CC2 (configuration not stated)
inactive: [1] | [2] | [3] | [4] | [5] | [6] | [7] | [8] | [9] | [10] | [11] | [12] | [13] | [14] | [15] | [16] | [17]

C[C@]12CC[C@H]3[C@@H](CCC4=CC(=O)CC[C@@]43C)[C@@H]1CC[C@H]2O
active: [5] 4.25 µM | [6] 23.7 µM
inactive: [18] | [2] | [3] | [4] | [8] | [11] | [16] | [17]

C[C@H]1CC[C@]2(NC1)O[C@H]1C[C@H]3[C@@H]4CC[C@H]5C[C@@H](O)CC[C@]5(C)[C@H]4CC[C@]3(C)[C@H]1[C@@H]2C
inactive: [1] | [18] | [3] | [4] | [6] | [7] | [8] | [11] | [12] | [13] | [14] | [15] | [16] | [17]
active: [10] 26.6 µM

CO[C@H]1[C@@H](O)C[C@H](O[C@H]2[C@@H](O)C[C@H](O[C@H]3[C@@H](O)C[C@H](O[C@H]4CC[C@@]5(C)[C@H](CC[C@@H]6[C@@H]5C[C@@H](O)[C@]5(C)[C@@H](C7=CC(=O)OC7)CC[C@]65O)C4)O[C@@H]3C)O[C@@H]2C)O[C@@H]1C
active: [2] 0.0944 µM | [19] 0.699 µM | [6] 0.531 µM | [7] 0.668 µM
inactive: [18] | [3] | [4] | [9] | [10] | [11] | [13] | [16]

CNC(=O)Oc1ccccc1C(=O)Nc1ccccc1
active: [19] 5.96 µM
inactive: [18] | [2] | [3] | [4] | [5] | [8] | [9] | [11] | [12] | [13] | [16] | [17]

C[C@]12C[C@H]3S[C@H]3C[C@@H]1CC[C@@H]1[C@@H]2CC[C@]2(C)[C@@H](O)CC[C@@H]12
inactive: [2] | [3] | [4] | [7] | [8] | [9] | [10] | [11] | [16] | [17]
active: [19] 11.4 µM | [13] 0.256 µM [inconclusive] | [14] 0.143 µM

CN(C)[C@H](Cc1ccccc1)c1ccccc1
inactive: [18] | [2] | [19] | [3] | [4] | [7] | [8] | [9] | [10] | [11] | [12] | [13] | [14] | [15] | [16] | [17]

CNC(=O)OCC[N+](C)(C)C
inactive: [1] | [18] | [19] | [3] | [4] | [5] | [6] | [7] | [8] | [9] | [10] | [12] | [13] | [14] | [15] | [16]

O=C1OC2(c3cc(Br)c(O)cc3Oc3c2cc(Br)c(O)[c]3[Hg])c2ccccc21 (configuration not stated)
inactive: [1] | [18] | [2] | [4] | [5] | [8] | [9] | [12] | [13] | [14] | [15] | [17]
active: [3] 10 µM [fluorescent] | [6] 10.1 µM | [7] 11.4 µM

C[C@]12C=CC(=O)C=C1CC[C@@H]1[C@@H]2CC[C@]2(C)OC(=O)CC[C@@H]12
inactive: [1] | [18] | [2] | [19] | [3] | [6] | [7] | [8] | [10] | [11] | [15] | [16] | [17]
active: [13] 21.3 µM [inconclusive] | [14] 5.31 µM

[H+].[H+].[Hg+2].[O-]B([O-])[O-].[c-]1ccccc1
inactive: [3] | [4]
active: [1] 1.33 µM | [19] 13.9 µM | [6] 0.266 µM | [7] 0.531 µM | [8] 13.3 µM | [9] 1.06 µM | [10] 0.596 µM | [13] 30.1 µM [inconclusive] | [16] 5.31 µM | [17] 19 µM

CCCCC[C@@H](O)C1C(=O)OC(C)[C@H](O)/C=C/C=C/C=C/C=C/C=C(\C)C(O)C(O)C(O)C[C@H](O)C[C@H](O)C[C@H](O)C[C@H](O)C[C@@H]1O (some centres not stated)
inactive: [19] | [3] | [4] | [5] | [6] | [7] | [8] | [9] | [10] | [11] | [12] | [13] | [14] | [15] | [16] | [17]

CN1[C@@H]2CC[C@H]1CC(OC1c3ccccc3CCc3ccccc31)C2 (some centres not stated)
active: [6] 7.17 µM | [7] 10.1 µM | [9] 2.85 µM | [10] 5.07 µM
inactive: [4] | [5] | [8] | [11] | [12] | [13] | [14] | [15] | [16] | [17]

CCCC(C)C1(CC)C(=O)NC(=O)NC1=O (configuration not stated)
inactive: [18] | [2] | [3] | [4] | [7] | [8] | [9] | [10] | [11] | [12] | [13] | [14] | [15] | [16] | [17]

C[C@@H](Cc1ccccc1)N(C)C
inactive: [1] | [18] | [2] | [19] | [3] | [4] | [6] | [7] | [8] | [9] | [10] | [11] | [16] | [17]

C=CCC1(C(C)CCC)C(=O)N=C(S)NC1=O (configuration not stated)
inactive: [1] | [18] | [2] | [19] | [3] | [4] | [5] | [6] | [7] | [8] | [9] | [10] | [11] | [12] | [13] | [14] | [15] | [16] | [17]
